From PubChem BioAssay
Fluor 339 460 = intrinsic fluorescence of library compounds, ex339/em460 – biochemical, MLSMR library, data from DPM-DC assay, artefact control, profiling panel; fluorescence fold increase at 10 µM; compound autofluorescence, ex339/em460 nm, NADH buffer; hits give high values; 1 = no-compound wells, NADH background; AID 709, 2007; 65,000 tested, 5.5% active;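 active means at 10 µM, mean starting fluorescence two-fold or more over control wells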;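 further: signal is the first read of a kinetic run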
Abs 340nm = compound light absorbance at 340 nm, profiling panel, artefact control, biochemical, MLSMR library, data from PS, PMK, MK assays; compound absorbance at 340 nm, fold over control; fold change at 10 µM; 65,000 tested, under 10 active;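 active means at 10 µM dose, initial 340 nm absorbance at least 2 fold that of control wells; inactive means change under 2 fold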;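 further: initial absorbance extrapolated from kinetic A340 decline of NADH oxidation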
Spn MK inh = S. pneumoniae MK inhibitors, primary screen, biochemical, PK/LDH-coupled NADH absorbance. inhibition, % at 10 µM. mevalonate kinase [Streptococcus pneumoniae D39]. purified MK, PK/LDH-coupled NADH absorbance 340 nm. AID 555, 2006. 65,000 tested, 0.48% active;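 active means ranked among the strongest by inhibition in the single 10 µM screen, a fixed top-ranked set picked for dose follow-up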
Spn DPM-DC inh = S. pneumoniae DPM-DC inhibitors, primary screen, biochemical, PK/LDH-coupled NADH fluorescence | diphosphomevalonate decarboxylase (Streptococcus pneumoniae D39) | purified DPM-DC | calls only at 10 µM | 65,000 tested, 0.49% active | AID 556, 2006;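 active means the 320 compounds with the highest percent inhibition in the single-dose primary screen, excluding strongly autofluorescent ones, cut at about 32% in these data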;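 further: kinetic rate of NADH fluorescence loss reporting ADP formed by the decarboxylase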
NADH coupling = inhibitors of PK/LDH coupling enzymes, profiling panel, artefact control, biochemical, MLSMR library. coupled PK/LDH NADH assays, four targets. IC50, µM (series often up to 10 µM), for inactives: at the top dose inhibition. 65,000 tested, 0.02% active;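 active means single-dose screening hits from any of four coupled enzyme assays that gave an IC50 when retested across doses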;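 further: the DPM-DC format reads NADH fluorescence rather than 340 nm absorbance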
PMK inhibit = S. pneumoniae PMK inhibitors, primary screen, biochemical, mevalonate pathway, pilot trial included. phosphomevalonate kinase (Streptococcus pneumoniae D39). purified PMK, PK/LDH-coupled NADH absorbance 340 nm. inhibition, % at 10 µM. 65,000 tested, 0.49% active. AID 539, 2006;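 active means top-ranked compounds by inhibition in the single 10 µM screen, taking a fixed number of the strongest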;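 further: 0% = full reaction with DMSO carrier and 100% = background rate without enzyme reaction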
An asterisk follows results filed as active; i = inactive; · = no result shown; + = active, no number. Most compounds without a hit are left out; they make up all but 6.8% or so of the library.

SMILES	Fluor 339 460	Abs 340nm	Spn MK inh	Spn DPM-DC inh	NADH coupling	PMK inhibit
CCCCNC(=O)c1cc2c(=O)n3cccc(C)c3nc2n1C	2.14*	1.05	11.0	·	15.0%	18.0
CSc1nc(-c2ccccc2)nc2[nH]ccc(=O)c12	1.09	1.06	5.0	i	6.0%	13.0
O=C(NCCN1C(=O)CCC1=O)c1ccncc1	1.11	0.99	8.0	i	5.0%	7.0
CCOc1ccc(S(=O)(=O)NCc2ccco2)c2ccccc12	1.13	1.01	2.0	i	1.0%	0.0
O=C(NC1CC1)c1cc2c(s1)-c1ccccc1OC2	2.14*	1.15	6.0	·	4.0%	1.0
Cc1cccc(-n2c(=O)[nH]c3c(C(N)=O)nc(C(C)C)nc32)c1	4.95*	1.04	0.0	·	5.0%	10.0
COc1ccccc1-n1c(N)c(C(=O)NCC2CCCO2)c2nc3ccccc3nc21 (configuration not stated)	2.36*	0.89	7.0	·	11.0%	15.0
c1ccn2c(c1)nc1c2nc2ccccn21	3.83*	1.12	7.0	·	4.0%	0.0
CCOC(=O)c1sc(C)c(C(N)=O)c1NC1=NCCCCC1	2.04*	1.1	7.0	i	11.0%	8.0
Cc1n[nH]c(C)c1N1C(=O)c2cccc3c(N4CCCCCC4)ccc(c23)C1=O	1.11	1.04	5.0	i	12.0%	32.0*
O=C(Nc1cccc(N2CCCC2)c1)c1cccs1	1.08	1.03	5.0	i	2.0%	0.0
Cc1nn(-c2ccc(F)cc2F)c2c1-c1nc(N3CCCC3)ncc1CC2	5.11*	1	0.0	·	6.0%	11.0
CC(C)(C)C(=O)NC(=C(Cl)Cl)P(=O)(O)O	1.06	0.99	1.0	i	4.0%	10.0
COC(=O)C1=C(C)OC(N)=C(C#N)C1c1ccccc1F (configuration not stated)	1.1	1.02	13.0	i	9.0%	14.0
CCOc1ccc2[nH]c(=O)c(CN(CC3CCCN3CC)C(=O)NCc3ccccc3)cc2c1 (configuration not stated)	3.41*	1.02	0.0	·	10.0%	19.0
COc1cccc(OC)c1OCCCc1c(C)n[nH]c1C	1.02	0.99	0.0	i	5.0%	14.0
Cc1nnc(SCc2ccccc2)n1N	1	0.96	4.0	i	4.0%	26.0*
CCc1nn2cc(-c3ccccc3)nc2s1	1.06	1.02	10.0	i	7.0%	5.0
COc1ccc(-c2cc(C(F)(F)F)nc(SCC(=O)N3CC(C)OC(C)C3)n2)cc1OC (configuration not stated)	3.48*	1.17	0.0	·	4.0%	8.0
Cc1ccc(S(=O)(=O)N2CCCCC2)cc1C(=O)Nc1ncn[nH]1	1.08	1.01	0.0	i	3.0%	9.0
COc1ccccc1C1NC(=O)CS1 (configuration not stated)	1.08	1.03	10.0	i	3.0%	0.0
COCCCNC(=O)c1c(N)n(-c2cccc(S(N)(=O)=O)c2)c2nc3ccccc3nc12	2.96*	1	10.0	·	3.0%	6.0
COCC(=O)NCCNc1nc2ccc(C)cc2cc1C	3.52*	1.1	0.0	·	7.0%	13.0
CCN(CC)c1ccc(-c2c(C#N)c(N)nc(OC)c2C#N)cc1	2.55*	1.05	4.0	·	1.0%	0.0
Cc1cccc(-n2ncc3c(NCCc4ccc(S(N)(=O)=O)cc4)ncnc32)c1	1.11	1.09	3.0	i	3.0%	5.0
SMILES	Fluor 339 460	Abs 340nm	Spn MK inh	Spn DPM-DC inh	NADH coupling	PMK inhibit
O=C(CSc1nnc2ccccn12)NC(=O)NC1CCCCC1	1.1	1.01	5.0	i	8.0%	19.0
COc1ccccc1-c1cc(C(=O)NC(C)C)no1	1.24	1	2.0	i	4.0%	11.0
COc1ccc2nc3oc(C(=O)N4CCCCC4)cc3cc2c1	3.42*	1.01	0.0	·	16.0%	9.0
O=c1cc(-c2ccc3c(c2)OCO3)oc2ccccc12	3.65*	1.18	0.0	·	4.0%	8.0
Cc1cc(S(=O)(=O)Nc2cccc(O)c2)c(C)s1	1.07	0.98	0.0	i	5.0%	15.0
CCCN(Cc1ccccc1)S(=O)(=O)c1ccc(N2C(=O)CCC2=O)cc1	1.12	1.03	9.0	i	6.0%	8.0
CC(C)OC(=O)CCC1(C(=O)O)CCC(=O)NC1 (configuration not stated)	1	0.99	11.0	i	12.0%	25.0*
c1cncc(-c2nc(Oc3ccc(-c4nnco4)cc3)c3c4c(sc3n2)CCCC4)c1	2.11*	1.04	0.0	·	6.0%	12.0
CC(=O)OCCNC(=O)Cn1cnc2c1c(=O)n(C)c(=O)n2C	1.1	1.02	0.0	i	3.0%	10.0
c1ccc2sc(SCc3ccc(-c4nnco4)cc3)nc2c1	1	1.01	5.0	i	14.0%	30.0*
Cc1c(-c2nc(N)nc(Nc3ccccc3)n2)oc2ccccc12	1.21	1.03	0.0	i	3.0%	10.0
CCOC(=O)CSc1nc(N)c2c3c(sc2n1)CCCC3	1.08	0.99	1.0	i	2.0%	7.0
CCOc1ccc2nc(NCCNC(=O)C(C)C)c(C)cc2c1	4.72*	1.04	9.0	·	10.0%	11.0
COc1cc(CNc2ccc3c(c2)CCC3)cc(OC)c1O	1.13	1.06	44.0*	i	15.0%	0.0
CCOc1ccc(C2C=C(c3ccccc3)Nc3ncnn32)cc1 (configuration not stated)	2.36*	1.06	10.0	·	9.0%	8.0
Fc1ccc(-c2cc3nc(-c4ccccc4)cc(N4CCOCC4)n3n2)cc1	2.11*	1.05	0.0	·	8.0%	16.0
CCN(CCCNC(=O)C1CCN(S(=O)(=O)N2CCOCC2)CC1)c1cccc(C)c1	1.05	0.99	4.0	i	7.0%	16.0
COc1cccc(Oc2cncnc2-c2ccc(OC)cc2O)c1	1.1	1.1	5.0	i	3.0%	4.0
O=C(Nc1ccccc1)N(CCCN1CCOCC1)Cc1cc2cc3c(cc2[nH]c1=O)OCCO3	2.5*	1.04	12.0	·	5.0%	13.0
CCOC(=O)C1CCN(Cc2ccc(F)c(Br)c2)CC1	0.98	1	51.0*	i	6.0%	9.0
Cc1nc(NCCCn2ccnc2)c2ccccc2n1	1.02	1.02	6.0	i	7.0%	15.0
